Screens deposited in PubChem BioAssay by several laboratories.
Sa RN4220 lethal: S. aureus RN4220 growth inhibition; OD600, 16 h; inhibition, % (concentration not given with the values); actives 0.33% (n = 330,000); AID 1259311; in the data active means inhibition above about 85%;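 further: plate controls were untreated cells for no effect and reference antibiotic for full effect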
DUSP3 inh: DUSP3 (human) phosphatase inhibition | actives 0.52% (n = 290,000) | recombinant VHR phosphatase, pNPP absorbance | P51452 | inhibition, % at 13.3 µM | AID 1654; in the data active means inhibition above about 50%
BJeLR lethal: BJeLR cell viability loss; BJeLR (HRASV12) viability, CellTiter-Glo ATP luminescence, 48 h; inhibition, % (concentration not given with the values); actives 0.17% (n = 300,000); in the data active means inhibition above about 50%
3CLpro inhibitor: SARS-CoV 3CLpro protease inhibition; P0C6X7; recombinant SARS-CoV 3CLpro, quenched FRET peptide cleavage; inhibition, % at 6 µM; actives 0.14% (n = 290,000); AID 1706; in the data active means inhibition above about 12%
PrPC surface inh: reduces human prion protein on the cell surface | inhibition, % at 13.8 µM | cell surface PrPC, TR-FRET read-out | actives 0.43% (n = 370,000) | P04156; in the data active means inhibition above about 24%; further: 0% = median of the test wells and 100% = reference compound wells
Sa ugtP lethal: growth inhibition of S. aureus ugtP deletion strain; S. aureus RN4220 ugtP deletion, OD600 growth, 16 h; growth inhibition, % (no concentration beside the values); actives 0.54% (n = 330,000); in the data active means growth inhibition above about 68%;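 further: plate controls were untreated wells for no effect and antibiotic for full effect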
PrPC TRFRET cf: cell surface PrPC inhibition, TR-FRET confirmation; shares compounds with PrPC surface inh; cell surface PrPC level; inhibition, % at 13.8 µM; actives 65% (n = 1,500); AID 743200; in the data active means inhibition above about 25%
LD9 tox: counter-screen for PrPc inhibitors: cytotoxicity in LD9 cells | inhibition, % at 13.8 µM | shares compounds with PrPC surface inh | AID 743201 | actives 29% (n = 1,500) | luminescence viability; in the data active means inhibition above about 9.5%
An asterisk follows results filed as active; · = no result given. The list is not random: actives were taken first. Their share in the collection is about 1.4%.

SMILES	Sa RN4220 lethal	DUSP3 inh	BJeLR lethal	3CLpro inhibitor	PrPC surface inh	Sa ugtP lethal	PrPC TRFRET cf	LD9 tox
O=C1CCN(Cc2cccnc2)CCN1C(CO)Cc1ccccc1 (centres undefined)	4	·	·	·	·	-3	·	·
CN1CC2C3C(=O)N(Cc4ccccc4)C(=O)C3[C@](Cc3ccccc3)(C1=O)N2C(=O)c1ccccc1 (some centres undefined)	6	·	·	·	·	3	·	·
CC(C)(C)c1csc(NC(=O)CCc2ccccc2)n1	-3	4	-1	4	26*	2	19	-8
CC1CCCCC1Nc1nc2ccc(Cl)cc2n2cnnc12 (centres undefined)	1	-24	11	5	34*	-13	18	-1
Cc1cc2ccccc2n1CCNC(=O)c1cccs1	19	-2	-17	4	33*	13	25*	-5
O=C(NNc1ccccc1)OCc1ccccc1	·	·	·	·	25*	·	18	-7
c1ccc(-c2nnc(SCC3CCCO3)nc2-c2ccccc2)cc1 (centres undefined)	0	33	-1	5	-1	9	·	·
O=C(NC=NOCc1cccc(C(F)(F)F)c1)N1OCC2COc3ccc4ccccc4c3C21 (centres undefined)	-2	·	·	·	·	-14	·	·
CCc1ccc(C(=O)NNc2cc(Cl)ccc2Cl)cc1	3	25	5	0	28*	11	25*	5
CN(C/C=C/C#CC(C)(C)C)Cc1cccc2ccccc12	·	·	-9	·	4	·	·	·
CCOC1OC(C(=O)NC2CC2)=CC(c2ccc(Br)cc2)C1CCCO (centres undefined)	7	·	·	·	·	2	·	·
COc1ccc(Br)cc1C(C[N+](=O)[O-])c1c(N)n(C)c(=O)n(C)c1=O (centres undefined)	21	-15	4	7	68*	-14	38*	33*
C=C(C=O)CC1CC(O)[C@]2(C)OC3CC4OC5C[C@]6(C)O[C@]7(C)CCC8OC9C[C@]%10(C)OC%11C(C)=CC(=O)OC%11CC%10OC9C[C@@H](C)C8OC7CC6O[C@]5(C)C/C=C\C4OC3CC2O1 (some centres undefined)	·	·	·	·	-11	·	·	·
CC(C)(C)c1ccc(S(=O)(=O)Nc2ccc(C(O)(C(F)(F)F)C(F)(F)F)cc2)cc1	·	·	·	·	26*	·	4	-4
Cc1ccc(C(C)C)c(OCc2ccc(C(=O)N/N=C/c3cccc(O)c3O)cc2)c1	·	-4	74*	1	43*	·	29*	19*
Cc1ccc2c(c1)[nH]c1c(N3CCN(Cc4ccccc4)CC3)ncnc12	12	3	12	-2	30*	22	22	50*
O=C(Cc1cccs1)Nc1cccc(C(=O)Nc2ccco2)c1	5	13	·	1	27*	3	10	-7
O=C(N/N=C/c1ccccc1)c1cc(-c2ccc3c(c2)OCO3)n[nH]1	·	13	-8	4	-3	·	·	·
COc1ccc(C(O)=Cc2nc3ccccc3n(-c3ccccc3)c2=O)cc1	6	·	·	·	·	6	·	·
CCOc1ccc(C(=O)Nc2ccccc2CC)cc1[N+](=O)[O-]	1	-8	-10	-2	-9	1	·	·
CCOc1ccc(NC(=O)Nc2cccn(Cc3ccccc3)c2=O)cc1	1	7	6	0	30*	1	15	-7
Cn1cc(C2NC(=O)c3ccccc3N2)c2ccccc21 (centres undefined)	·	·	·	·	25*	·	20	-4
O=C1C=CC(O)(c2cc(=O)c3c(O)cc(O)cc3o2)C=C1	·	-11	-31	-1	82*	·	77*	59*
CC(C)CC(NC(=O)c1[nH]cnc1C(=O)Nc1ccc(CNC(=O)OC(C)(C)C)cc1)C(=O)OCc1ccccc1 (centres undefined)	3	·	·	·	·	4	·	·
CC(C)C1Cc2ccccc2-c2[nH]c(=S)[nH]c(=O)c21 (centres undefined)	1	·	2	·	75*	-2	94*	-5
SMILES	Sa RN4220 lethal	DUSP3 inh	BJeLR lethal	3CLpro inhibitor	PrPC surface inh	Sa ugtP lethal	PrPC TRFRET cf	LD9 tox
CCC1(CC)Cc2ccccc2-c2[nH]c(=S)[nH]c(=O)c21	-3	·	-2	·	79*	5	100*	-2
CC(Sc1cnc2ccccc2n1)C(=O)O (centres undefined)	6	28	3	-3	39*	9	47*	0
COc1cccc2c1C1CN(CCCCn3c(=O)[nH]c4c(sc5ncc(-c6ccccc6)nc54)c3=O)CC1CO2 (centres undefined)	-5	·	·	·	·	-16	·	·
CC1OC2CC(=O)OC2C2=C1C(=O)c1c(O)cccc1C2=O (centres undefined)	·	·	·	·	81*	·	93*	99*
COc1cnc(-c2ccccn2)nc1N(C)C	7	2	-8	-2	26*	-1	27*	1
CCC1=C(OC(=O)N(CC)CC)N2C(=O)OC(=NCCOC)[C@]2(Cc2ccccc2)C2C1=CCC1C(=O)N(CC)C(=O)C12 (some centres undefined)	5	·	·	·	·	1	·	·
Cc1cc(C)c2sc(NNC(=O)c3ccc(S(=O)(=O)N4CCc5ccccc5C4)cc3)nc2c1	25	-11	11	8	29*	28	30*	12*
CC(C)(C)C(=O)Nc1ccc(C(=O)NCc2cccnc2)cc1	-21	14	3	-4	-1	-5	·	·
O=c1cc(CNc2cc(C(F)(F)F)cc(C(F)(F)F)c2)nc2sccn12	-2	10	-7	12	29*	-9	20	-7
Cc1ccc(-c2cc(-c3ccccc3)nc(Cl)n2)cc1	5	30	2	-3	1	9	·	·
O=C(NC(=S)Nc1ccc(N2CCOCC2)cc1)c1ccccc1	4	12	-5	-1	8	46	·	·
C#C[C@]1(OC(C)=O)CCC2C3CCC4=CC(=O)CCC4C3CC[C@@]21C (some centres undefined)	11	·	·	·	·	5	·	·
O=c1oc(C(O)c2ccccc2)cc2ccccc12 (centres undefined)	4	·	·	·	·	-1	·	·
C=CCOC(=O)C1=CC(c2ccc(Br)cc2)C(CCCO)C(OCC)O1 (centres undefined)	7	·	·	·	·	4	·	·
CC(NC(=O)c1nc[nH]c1C(=O)NC(c1ccccc1)c1ccccc1)C(=O)OCc1ccccc1 (centres undefined)	0	·	·	·	·	0	·	·
NCCCCC(C(=O)NCCCCCCCCCCC(=O)N1CCNCC1)n1cc(CCO)nn1 (centres undefined)	1	·	·	·	·	-2	·	·
CSC1=NSC2=NC(=O)C(=Cc3coc4ccc(O)cc4c3=O)C(=N)N12	30	·	·	·	·	-33	·	·
COc1ccc(C(=O)N/N=C(\c2ccccc2)c2ccccn2)cc1	·	3	24	0	28*	·	26*	39*
